This is part of a sample that, as a whole, favours compounds with a hit. Of some 79,000 tested, about 15% had one in any assay. Values without a mark were called inactive. Calls of active or inactive are those of the source. Rule as the data show it: active = growth inhibition above about 70%; inactive = the rest.
Assay: NCI Yeast Anticancer Drug Screen. Data for the rad50 strain (AID 155);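 also: 0% = growth of vehicle-only cultures of the same strain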
Details: S. cerevisiae rad50 strain growth inhibition; at 50.0 µM; active compounds read high
In short: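 Compounds were tested on a yeast strain with an engineered DNA damage repair alteration; the reported value is growth inhibition normalised to vehicle treatment.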

Row | Structure (SMILES) | growth inhibition
1 | N#CCCN(Cc1ccccc1)CN1C(=O)c2ccccc2C1=O | 8.75%
2 | N#Cc1ccc(-n2cccc2)cc1 | -1.8%
3 | O=C(O)C(CSC(c1ccccc1)(c1ccccc1)c1ccccc1)Nc1ccccc1[N+](=O)[O-] (stereo not given) | 99% (active)
4 | Cc1ccc[nH]c1=O | -9.9%
5 | Cc1nc(N)sc1C(=O)/C=C/c1ccc([N+](=O)[O-])cc1 | 16.2%
6 | c1ccc2nc(N3CCCC3)c(N3CCCC3)nc2c1 | -8.75%
7 | C/C(=N/Nc1ccc([N+](=O)[O-])cc1[N+](=O)[O-])C(CC(C(=O)NCc1ccccc1)/C(C)=N\Nc1ccc([N+](=O)[O-])cc1[N+](=O)[O-])C(=O)NCc1ccccc1 (stereo not given) | 5.25%
8 | O=S(=O)(O)c1cc(I)c(O)c2ncccc12 | 18.5%
9 | CC/C(Cl)=N\OC(=O)Nc1ccc(C#N)cc1 | -44.8%
10 | CC(=O)N(C(C)=O)n1c(Cc2ccc(Cl)cc2)nn(C(C)=O)c1=O | 7.85%
11 | CCCSc1ncnc2c1nc(C)n2CO | -2.15%
12 | Cc1ccc(S(=O)(=O)Oc2c(Cl)cc(Cl)cc2Cl)cc1 | -2.4%
13 | Cc1cc(C)c2c(=O)c3c(oc2c1)O[C@@](C)(CO)C[C@@H]3c1ccccc1 | 1.15%
14 | Cc1ccc(C(=O)CCN2CCOCC2)c(C)c1 | 40.1%
15 | CCN(CC)CCNc1ccc2ncn3c4c(OC)ccc(OC)c4c(=O)c1c23 | -21.1%
16 | Nc1cc(Cl)cc2c1nc(NCCO)c1ccccc12 | 54.7%
17 | O=[N+]([O-])c1ccc(N=NNc2ccc([N+](=O)[O-])cc2)cc1 | 4.5%
18 | CC(=O)Nc1ccc(/C=C2\N=C(c3ccccc3)OC2=O)cc1 | 15.9%
19 | CN(C)CC(C)(C)CO | 7.2%
20 | CCOc1snc(C(Cl)(Cl)Cl)c1Cl | 9.7%

Row | Structure (SMILES) | growth inhibition
21 | CN1CCC2(CC1)C(=O)N(Cc1ccccc1)C(=O)C2c1ccccc1 (stereo not given) | -9.95%
22 | COc1ccc(C2=C/C(=C/c3cccs3)C(=O)O2)cc1 | -14.2%
23 | BrC1(Br)C2COCOCC21 (stereo not given) | -9.6%
24 | COc1ccc(C(O)Cc2ccccc2)cc1 (stereo not given) | -4.9%
25 | COC(=O)C(C(=O)OC)C(c1cccc([N+](=O)[O-])c1)C(N)c1ccccc1 (stereo not given) | 15.3%
26 | CCOC(=O)NCC1(c2ccccc2)CCN(Cc2ccccc2)CC1 | -9.75%
27 | O=C(O)Cc1ccc(-c2ccccc2)[nH]1 | 3.35%
28 | COc1ccc2nccc(/C=C/CC3CCN(C(C)=O)CC3)c2c1 | 31.8%
29 | COc1cc2c[n+](C)c3c(c2cc1OC)Cc1cc2c(cc1-3)OCO2 | -27.5%
30 | CCOC(=O)C1=C(Nc2ccc(Cl)cc2Cl)OCC1=O | -12.3%
31 | O=C(c1nc2ccc(Cl)cc2[nH]c1=O)C(O)c1ccco1 (stereo not given) | -21.4%
32 | COc1cc(NCCCCCNC(C)C)c2ncccc2c1OC | -15.1%
33 | CC(=O)Nc1cc(F)c(N)c(F)c1 | -10.9%
34 | CC1=CC2C(c3ccccc3)Nc3ccccc3N2C1=O (stereo not given) | 32.6%
35 | CCOC(=O)C1(Cc2ccc3c(c2)CCC3)Cc2cc3c(cc2C1=O)CCC3 (stereo not given) | -11.1%
36 | COc1ccc2cc(NC(=O)N/N=C\c3ccc(Cl)cc3)ccc2c1 | 33.2%
37 | O=c1c(-c2ccc(O)cc2)coc2cc(O)cc(O)c12 | 8.85%
38 | C/C(=N/O)C1c2ccccc2Cc2ccccc21 | -11.5%
39 | CCCCCCCCCC(=O)OCCCC(CCCOC(=O)CCCCCCCCC)OC(=O)CCCCCCCCC | -19.9%
40 | CSc1cc(=O)[nH]c(=O)[nH]1 | 16.9%
